# Where “and” joins values, the source holds several entries; their conditions need not be identical. Equal values may be shown once. Screen size: about 5,500 compounds; about 2,000 (36%) were called active. Not shown: some 18% with an inconclusive outcome. No stated cut-off is given here; in the data, active means normalized growth mostly below about 0.91 (no sharp cut-off); inconclusive means no clear call, values can overlap the other calls; inactive means mostly above about 0.92. This is one part of the list.
# Assay: chemical genetic growth profiling, strain panel (AID 1159580);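 further: tested at 20 µM; growth read once vehicle control cultures reached saturation at 30 °C; 1 = growth at the plate median or of vehicle wells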
# Settings: S. cerevisiae deletion strains, growth OD
structure (smiles),measurement,setting,value
CCC(=O)O[C@H]1CCC2C3CCC4=CC(=O)CC[C@]4(C)C3CC[C@@]21C (some centres not stated),normalized growth,"locus YAL013W, strain DEP1, stronger effect = lower value",0.792 (active)
same,normalized growth,"locus YAL021C, strain ccr4, stronger effect = lower value",0.979 (inactive)
same,normalized growth,"locus YAL026C, strain drs2, stronger effect = lower value",0.959 (inactive)
same,normalized growth,"locus YAL030W, strain snc1, stronger effect = lower value",0.924 (active)
same,normalized growth,"locus YBL061C, strain skt5, stronger effect = lower value",0.866 (active)
same,normalized growth,"locus YBR009C, strain hhf1, stronger effect = lower value",0.883 (active)
same,normalized growth,"locus YBR021W, strain FUR4, stronger effect = lower value",0.782 (active)
same,normalized growth,"locus YBR023C, strain chs3, stronger effect = lower value",0.868 (active)
same,normalized growth,"locus YBR171W, strain sec66, stronger effect = lower value",0.925 (inactive)
same,normalized growth,"locus YBR229C, strain ROT2, stronger effect = lower value",0.969 (inactive)
same,normalized growth,"locus YBR231C, strain swc5, stronger effect = lower value",0.952 (inactive)
same,normalized growth,"locus YBR279W, strain paf1, stronger effect = lower value",0.959 (inactive)
same,normalized growth,"locus YCL011C, strain gbp2, stronger effect = lower value",0.843 (active)
same,normalized growth,"locus YCL016C, strain dcc1, stronger effect = lower value",0.905 (active)
same,normalized growth,"locus YCL029C, strain bik1, stronger effect = lower value",0.857 (active)
same,normalized growth,"locus YCL069W, strain vba3, stronger effect = lower value",0.962 (inactive)
same,normalized growth,"locus YCR088W, strain abp1, stronger effect = lower value",0.957 (inactive)
same,normalized growth,"locus YDL005C, strain med2, stronger effect = lower value",0.949 (inactive)
same,normalized growth,"locus YDL035C, strain GPR1, stronger effect = lower value",0.892 (inactive)
same,normalized growth,"locus YDL040C, strain nat1, stronger effect = lower value",0.946 (inactive)
same,normalized growth,"locus YDL074C, strain BRE1, stronger effect = lower value",0.76 (active)
same,normalized growth,"locus YDL101C, strain DUN1, stronger effect = lower value",0.95 (inactive)
same,normalized growth,"locus YDL185W, strain tfp1, stronger effect = lower value",1 (inactive)
same,normalized growth,"locus YDL192W, strain arf1, stronger effect = lower value",0.985 (inactive)
same,normalized growth,"locus YDR001C, strain nth1, stronger effect = lower value",0.962 (inactive)
same,normalized growth,"locus YDR069C, strain doa4, stronger effect = lower value",0.924 (inactive)
same,normalized growth,"locus YDR101C, strain arx1, stronger effect = lower value",0.957 (inactive)
same,normalized growth,"locus YDR137W, strain rgp1, stronger effect = lower value",0.689 (active)
same,normalized growth,"locus YDR159W, strain sac3, stronger effect = lower value",0.796 (active)
same,normalized growth,"locus YDR162C, strain NBP2, stronger effect = lower value",0.808 (active)
same,normalized growth,"locus YDR195W, strain ref2",0.993 (inactive)
same,normalized growth,"locus YDR297W, strain sur2, stronger effect = lower value",0.968 (inactive)
same,normalized growth,"locus YDR318W, strain mcm21, stronger effect = lower value",0.901 (active)
same,normalized growth,"locus YDR334W, strain swr1, stronger effect = lower value",0.952 (inactive)
same,normalized growth,"locus YDR335W, strain msn5, stronger effect = lower value",0.934 (inactive)
same,normalized growth,"locus YDR388W, stronger effect = lower value",0.981 (inactive)
same,normalized growth,"locus YDR392W, strain spt3, stronger effect = lower value",0.213 (active)
same,normalized growth,"locus YDR502C, strain sam2, stronger effect = lower value",0.919 (active)
same,normalized growth,"locus YEL003W, strain gim4, stronger effect = lower value",0.943 (inactive)
same,normalized growth,"locus YEL037C, strain rad23, stronger effect = lower value",0.96 (inactive)
same,normalized growth,"locus YEL061C, strain CIN8 (second series), stronger effect = lower value",0.968 (inactive)
same,normalized growth,"locus YEL061C, strain CIN8, stronger effect = lower value",0.933 (inactive)
same,normalized growth,"locus YER015W, strain faa2, stronger effect = lower value",0.954 (inactive)
same,normalized growth,"locus YER016W, strain bim1, stronger effect = lower value",0.879 (active)
same,normalized growth,"locus YER110C, stronger effect = lower value",0.998 (inactive)
same,normalized growth,"locus YER111C, strain swi4, stronger effect = lower value",0.928 (inactive)
same,normalized growth,"locus YER155C, strain BEM2 (second series), stronger effect = lower value",0.777 (active)
same,normalized growth,"locus YER155C, strain BEM2, stronger effect = lower value",0.873 (active)
same,normalized growth,"locus YER167W, strain BCK2, stronger effect = lower value",0.909 (inactive)
same,normalized growth,"locus YFR010W, strain ubp6, stronger effect = lower value",0.992 (inactive)
same,normalized growth,"locus YGL078C, strain dbp3, stronger effect = lower value",0.984 (inactive)
same,normalized growth,"locus YGL086W, strain mad1, stronger effect = lower value",0.873 (active)
same,normalized growth,"locus YGL167C, strain pmr1, stronger effect = lower value",0.928 (inactive)
same,normalized growth,"locus YGL173C, strain kem1, stronger effect = lower value",0.887 (active)
same,normalized growth,"locus YGL227W, strain vid30, stronger effect = lower value",0.949 (inactive)
same,normalized growth,"locus YGL240W, strain doc1, stronger effect = lower value",0.928 (inactive)
same,normalized growth,"locus YGL248W, strain PDE1, stronger effect = lower value",0.916 (inactive)
same,normalized growth,"locus YGL253W, strain hxk2, stronger effect = lower value",0.872 (active)
same,normalized growth,"locus YGR135W, strain pre9, stronger effect = lower value",0.969 (inactive)
same,normalized growth,"locus YGR229C, strain SMI1, stronger effect = lower value",0.821 (inactive)
same,normalized growth,"locus YGR252W, strain gcn5, stronger effect = lower value",0.872 (inactive)
same,normalized growth,"locus YHR013C, strain ard1, stronger effect = lower value",1.02 (inactive)
same,normalized growth,"locus YHR027C, strain rpn1, stronger effect = lower value",0.967 (inactive)
same,normalized growth,"locus YHR030C, strain SLT2, stronger effect = lower value",0.889 (active) and 0.906 (inactive)
same,normalized growth,"locus YHR079C, strain IRE1 (second series), stronger effect = lower value",0.981 (inactive)
same,normalized growth,"locus YHR079C, strain IRE1, stronger effect = lower value",0.896 (inactive)
same,normalized growth,"locus YHR094C, strain hxt1, stronger effect = lower value",0.982 (inactive)
same,normalized growth,"locus YHR129C, strain ARP1, stronger effect = lower value",0.943 (inactive)
same,normalized growth,"locus YHR142W, strain chs7, stronger effect = lower value",0.737 (active)
same,normalized growth,"locus YHR200W, strain rpn10, stronger effect = lower value",0.943 (inactive)
same,normalized growth,"locus YIL066C, strain RNR3, stronger effect = lower value",0.878 (inactive)
same,normalized growth,"locus YIL073C, strain SPO22, stronger effect = lower value",0.807 (inactive)
same,normalized growth,"locus YIL125W, strain kgd1, stronger effect = lower value",0.975 (inactive)
same,normalized growth,"locus YIR030C, strain dcg1, stronger effect = lower value",0.991 (inactive)
same,normalized growth,"locus YJL092W, strain hpr5, stronger effect = lower value",0.929 (inactive)
same,normalized growth,"locus YJL095W, strain BCK1 (second series), stronger effect = lower value",0.77 (active)
same,normalized growth,"locus YJL095W, strain BCK1, stronger effect = lower value",0.724 (active) and 0.95 (inactive)
same,normalized growth,"locus YJL115W, strain asf1, stronger effect = lower value",0.945 (inactive)
same,normalized growth,"locus YJL129C, strain trk1, stronger effect = lower value",0.781 (active)
same,normalized growth,"locus YJL134W, strain LCB3, stronger effect = lower value",0.978 (inactive)
same,normalized growth,"locus YJL154C, strain vps35, stronger effect = lower value",0.943 (inactive)
same,normalized growth,"locus YJL164C, strain tpk1, stronger effect = lower value",0.893 (active)
same,normalized growth,"locus YJL166W, strain qcr8, stronger effect = lower value",0.865 (active)
same,normalized growth,"locus YJL168C, strain set2, stronger effect = lower value",0.983 (inactive)
same,normalized growth,"locus YJL187C, strain SWE1 (second series), stronger effect = lower value",0.951 (inactive)
same,normalized growth,"locus YJL187C, strain SWE1, stronger effect = lower value",0.907 (active)
same,normalized growth,"locus YJR043C, strain POL32, stronger effect = lower value",0.928 (inactive)

# — PubChem BioAssay AID1159580 (chemical genetic matrix, 2015)
